Source: PubChem BioAssay
Results with a measured potency or affinity are listed apart. Calls of active or inactive are those of the source. Unless noted, how the calls were made is not given here.

What follows are compounds tested against Calcium-dependent protein kinase 1 (Plasmodium falciparum (isolate 3D7)) (UniProt P62344) (assay: PfCDPK1 kinase inhibitors, biochemical, TCAMS library (AID 1159585; cut-off not given, nearly all actives have IC50 up to about 0.98 µM;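 further: inhibitors leave more ATP so luminescence rises with inhibition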)). Conditions: recombinant PfCDPK1, Kinase-Glo ATP depletion luminescence.
Chain of Calcium-dependent protein kinase 1 (Plasmodium falciparum (isolate 3D7)) (P62344 whole entry, looked up): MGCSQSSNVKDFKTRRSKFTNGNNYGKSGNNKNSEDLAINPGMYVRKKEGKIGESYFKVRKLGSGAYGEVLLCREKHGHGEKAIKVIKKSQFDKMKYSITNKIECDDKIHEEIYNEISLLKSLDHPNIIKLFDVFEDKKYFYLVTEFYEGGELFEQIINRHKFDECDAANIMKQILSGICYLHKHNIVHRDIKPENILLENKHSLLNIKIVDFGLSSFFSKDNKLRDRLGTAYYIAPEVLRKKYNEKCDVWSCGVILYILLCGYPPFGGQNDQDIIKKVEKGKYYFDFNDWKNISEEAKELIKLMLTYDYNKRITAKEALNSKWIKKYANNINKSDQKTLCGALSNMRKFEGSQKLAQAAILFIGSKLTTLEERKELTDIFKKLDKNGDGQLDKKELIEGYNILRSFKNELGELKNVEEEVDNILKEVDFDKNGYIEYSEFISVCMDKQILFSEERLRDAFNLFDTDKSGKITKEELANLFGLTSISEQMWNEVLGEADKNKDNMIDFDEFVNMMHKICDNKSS

outcome, inactive:
NC(N)=Nc1nc(-c2ccc(NC(=O)Nc3cccc(-c4csc(N=C(N)N)n4)c3)cc2)cs1
CC(C)COc1ccc(Cl)cc1Cc1ccc(-c2nc3c(cnc4ccccc43)[nH]2)o1
CC1(C)N=C(N)N=C(N)N1OCc1cc(Cl)c(Cl)cc1CON1C(N)=NC(N)=NC1(C)C
CN(C)CCNCc1cccc(-c2cccc(-c3nc4ccccc4[nH]3)c2)c1
CCn1ccc2c(N3CCCS3(=O)=O)cc(C(=O)N[C@@H](Cc3ccccc3)[C@H](O)CNC3CCCCC3)cc21
CCCCCCN1CCN(Cc2cccc(NC(=O)c3cc4ccccc4s3)c2)CC1
N#Cc1ccc2c(c1)CCN(CCC1CCC(NC(=O)c3cc4cccc([N+](=O)[O-])c4[nH]3)CC1)C2 (stereo not drawn)
O=C(Cn1c(CCc2cccc(F)c2F)cc(=O)c2cccnc21)N(CCCn1ccnc1)Cc1ccc(-c2ccc(C(F)(F)F)cc2)cc1
O=C(Nc1cccc(OCCN2CCCC2)c1)Nc1ccc(Cl)c(Cl)c1
Cc1ccc(Nc2nc(C)cc(Nc3cccc(NS(C)(=O)=O)c3)n2)cc1
Cc1cccc2c3c([nH]c12)C1(CCN(Cc2ccccc2)CC1)NC(C(=O)NCc1ccccc1)C3 (stereo not drawn)
OCCn1c(CNCCCNc2nc3ccccc3[nH]2)cc2c(Cl)cc(Cl)cc21
CCOc1ccc2c(NN=Cc3cccc([N+](=O)[O-])c3)cc(C)nc2c1
CCN(CC)CCN(CCCc1ccc(-c2ccc(C(F)(F)F)cc2)cc1)C(=O)Cn1c(CCc2cccc(F)c2F)nc(=O)c2c1CCC2
Cc1cc(C(=O)Nc2nc(-c3ccccn3)nc3ccsc23)no1
CCCN(CCC)CCCNc1ccc(C(=O)Nc2ccc(C)c(F)c2)cc1[N+](=O)[O-]
CCN(CC)CCN(Cc1ccc(-c2ccc(C(F)(F)F)cc2)cc1)C(=O)Cn1cc(CCCc2cccc(F)c2F)c(=O)c2ccccc21
O=C(Cc1ccc(NC(=O)c2ccc(O)c(-c3ccc(Cl)c(Cl)c3)c2)cc1)NCCc1ccc(Cl)c(Cl)c1
C=CCO[C@@H]1O[C@H](COC(c2ccccc2)(c2ccccc2)c2ccccc2)[C@@H](OC(C)=O)[C@H](OC(C)=O)[C@H]1NC(C)=O
CCOc1cc(NCCSCc2nc[nH]c2C)nc2ccccc12
Cc1cc(C(=O)Nc2ccc(-c3nc4ccccc4[nH]3)cc2)ccc1[N+](=O)[O-]
Cc1ccc(C)c2sc(N(CCCn3ccnc3)C(=O)C=Cc3cccs3)nc12
COc1cc(C=Cc2ccc3ccccc3n2)cc(Br)c1OCC(=O)N(C)C
O=C(Nc1ccc(N2CCCCC2)c(Cl)c1)c1ccc(Br)o1
Cn1cnc(CCNC(=O)c2cccc(-c3cccc(-c4nc5ccc(C(F)(F)F)cc5[nH]4)c3)c2)c1
CC(Cc1ccc(CN(CC(N)=O)Cc2ccc(CC(C)NCCc3cccc(Cl)c3)cc2)cc1)NCCc1cccc(Cl)c1 (stereo not drawn)
CCC1CCCCN1S(=O)(=O)c1ccc(OC)c(N2CCN(C(=O)C(Cl)(Cl)Cl)CC2)c1 (stereo not drawn)
Cc1cc2ncn(-c3ccnc(N4CCN(CCCN5CCCC5)CC4)n3)c2cc1C

What follows are compounds tested against Plasmodium falciparum protein kinase 6 (PK6, PF3D7_1337100) (UniProt Q8IDW1) (assay: PfPK6 kinase inhibitors, biochemical, TCAMS library (AID 1159586)). Conditions: recombinant PfPK6, Kinase-Glo ATP depletion luminescence.
Chain of Plasmodium falciparum protein kinase 6 (PK6, PF3D7_1337100) (Q8IDW1 1-305): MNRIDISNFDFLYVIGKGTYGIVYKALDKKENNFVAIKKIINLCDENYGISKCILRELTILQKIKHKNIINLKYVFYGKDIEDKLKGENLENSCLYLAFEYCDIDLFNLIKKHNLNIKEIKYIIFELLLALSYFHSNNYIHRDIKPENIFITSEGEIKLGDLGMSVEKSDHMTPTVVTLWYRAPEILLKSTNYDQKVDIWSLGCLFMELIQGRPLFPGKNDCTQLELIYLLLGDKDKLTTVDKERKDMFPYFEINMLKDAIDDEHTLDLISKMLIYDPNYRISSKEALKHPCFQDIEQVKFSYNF

outcome, inactive:
Cc1cc(-c2cccc(CNCCc3ccc(Cl)cc3)c2)cnc1N
CCCCCCN1CCN(Cc2cccc(NC(=O)c3cccc(OCC)c3)c2)CC1
CCOc1ccc(Br)cc1/C=C/C(=O)Nc1ccc2c(c1)CN(C)CCC2
O=C(CN1CCN(C(=O)c2ccco2)CC1)Nc1ccc(Br)cc1Cl
FC(F)(F)c1ccc2nc(-c3ccc(-c4ccc(CNCC5CCCO5)cc4)cc3)[nH]c2c1 (stereo not drawn)
CC[C@H](NC(=O)c1ccc(NC(=O)OC(C)(C)C)cc1)C(=O)N[C@@H](CO)C(=O)NCCCCc1ccccc1
Cc1cccc(C(=O)Nc2ccnc(N3CCC(N(C)Cc4cccc(O)c4)CC3)c2)c1
CCCSc1nc2c(c(=O)n1CCc1ccccc1)C1(CCCC1)Cc1ccccc1-2
COc1ccc2c(NN=Cc3cccnc3)ccnc2c1
Cc1cc(N[C@@H](CC(C)C)C(=O)NCc2cccc(F)c2)nc(NCC2CCCCC2)n1
CN1CCCN(Cc2ccc(-c3ccc(NC(=O)c4ccc(C#N)cc4)cc3)cc2)CC1
O=C(N[C@@H](CC1CCCCC1)C(=O)NCCN1CCCC1)c1ccc(O)c(-c2ccc(Cl)c(Cl)c2)c1
NC(N)=Nc1nc(-c2ccc(NC(=O)Nc3cccc(-c4csc(N=C(N)N)n4)c3)cc2)cs1
CC(C)COc1ccc(Cl)cc1Cc1ccc(-c2nc3c(cnc4ccccc43)[nH]2)o1
CC1(C)N=C(N)N=C(N)N1OCc1cc(Cl)c(Cl)cc1CON1C(N)=NC(N)=NC1(C)C
CN(C)CCNCc1cccc(-c2cccc(-c3nc4ccccc4[nH]3)c2)c1
CCn1ccc2c(N3CCCS3(=O)=O)cc(C(=O)N[C@@H](Cc3ccccc3)[C@H](O)CNC3CCCCC3)cc21
CCCCCCN1CCN(Cc2cccc(NC(=O)c3cc4ccccc4s3)c2)CC1
N#Cc1ccc2c(c1)CCN(CCC1CCC(NC(=O)c3cc4cccc([N+](=O)[O-])c4[nH]3)CC1)C2 (stereo not drawn)
O=C(Cn1c(CCc2cccc(F)c2F)cc(=O)c2cccnc21)N(CCCn1ccnc1)Cc1ccc(-c2ccc(C(F)(F)F)cc2)cc1
O=C(Nc1cccc(OCCN2CCCC2)c1)Nc1ccc(Cl)c(Cl)c1
Cc1ccc(Nc2nc(C)cc(Nc3cccc(NS(C)(=O)=O)c3)n2)cc1
Cc1cccc2c3c([nH]c12)C1(CCN(Cc2ccccc2)CC1)NC(C(=O)NCc1ccccc1)C3 (stereo not drawn)
OCCn1c(CNCCCNc2nc3ccccc3[nH]2)cc2c(Cl)cc(Cl)cc21
CCOc1ccc2c(NN=Cc3cccc([N+](=O)[O-])c3)cc(C)nc2c1
CCN(CC)CCN(CCCc1ccc(-c2ccc(C(F)(F)F)cc2)cc1)C(=O)Cn1c(CCc2cccc(F)c2F)nc(=O)c2c1CCC2
Cc1cc(C(=O)Nc2nc(-c3ccccn3)nc3ccsc23)no1
CCCN(CCC)CCCNc1ccc(C(=O)Nc2ccc(C)c(F)c2)cc1[N+](=O)[O-]
CCN(CC)CCN(Cc1ccc(-c2ccc(C(F)(F)F)cc2)cc1)C(=O)Cn1cc(CCCc2cccc(F)c2F)c(=O)c2ccccc21
O=C(Cc1ccc(NC(=O)c2ccc(O)c(-c3ccc(Cl)c(Cl)c3)c2)cc1)NCCc1ccc(Cl)c(Cl)c1
C=CCO[C@@H]1O[C@H](COC(c2ccccc2)(c2ccccc2)c2ccccc2)[C@@H](OC(C)=O)[C@H](OC(C)=O)[C@H]1NC(C)=O
CCOc1cc(NCCSCc2nc[nH]c2C)nc2ccccc12
Cc1cc(C(=O)Nc2ccc(-c3nc4ccccc4[nH]3)cc2)ccc1[N+](=O)[O-]
Cc1ccc(C)c2sc(N(CCCn3ccnc3)C(=O)C=Cc3cccs3)nc12
COc1cc(C=Cc2ccc3ccccc3n2)cc(Br)c1OCC(=O)N(C)C
O=C(Nc1ccc(N2CCCCC2)c(Cl)c1)c1ccc(Br)o1
Cn1cnc(CCNC(=O)c2cccc(-c3cccc(-c4nc5ccc(C(F)(F)F)cc5[nH]4)c3)c2)c1
CC(Cc1ccc(CN(CC(N)=O)Cc2ccc(CC(C)NCCc3cccc(Cl)c3)cc2)cc1)NCCc1cccc(Cl)c1 (stereo not drawn)
CCC1CCCCN1S(=O)(=O)c1ccc(OC)c(N2CCN(C(=O)C(Cl)(Cl)Cl)CC2)c1 (stereo not drawn)
Cc1cc2ncn(-c3ccnc(N4CCN(CCCN5CCCC5)CC4)n3)c2cc1C
